# Sampled rows, rich in hits. Any-hit rate of the full collection: about 12%.
# G9a block: G9a (human) methyltransferase inhibition; Q96KQ7; G9a H3K9 monomethylation, AlphaScreen, 2 h; Potency, µM (titrated, usually from 102 µM), for the others: at the top dose activity, negative = inhibition, most hits filed as inhibitors; actives 8.8% (n = 350,000); AID 504332; note: % is set by controls: 0 for no effect and ±100 for the full control effect; nearly all actives have a fitted effect of over 75% in size
#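 Enzyme 20 nM + cpd, 15 min RT; add b-H3K9 pep 500 nM / SAM 20 uM; 2 h RT; anti-H3K9me1 Ab 0.5 ug/mL + SA donor / anti-rabbit acceptor beads 20 ug/mL each, 10 min; AlphaScreen read.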
# Sfp PPTase inh: inhibitors of Bacillus subtilis Sfp phosphopantetheinyl transferase; Biochemical Sfp PPTase activity, qHTS; Potency, µM, inactives show largest response in the series, negative = inhibition, usual class: inhibitors; actives 3.5% (n = 310,000); AID 1490;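 note: the enzyme is Sfp with the accession as filed and its product quenches rhodamine fluorescence; 0% = enzyme reaction without inhibitor and -100% = no enzyme wells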
#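 Buffer: 50 mM Hepes-Na pH 7.6, 10 mM MgCl2, 0.01% Nonidet P-40, 0.01% BSA. Enzyme 15 nM, pre-exposed to compound 15 min; substrates then added and fluorescence change tracked over 30 min.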
# HP1b binding inh: HP1-beta chromodomain-methylated histone interaction inhibition. AlphaScreen HP1-beta / biotin-H3K9me3 peptide binding. Potency, µM (series often up to 114 µM), without a hit: at the top dose activity change, negative = inhibition, usual class: inhibitors. actives 0.56% (n = 390,000). AID 540317; note: nearly all actives have a fitted effect of over 70% in size
#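 HP1-beta protein (50 nM final) preincubated 30 min at room temperature with biotinylated H3(1-18)K9me3 peptide (50 nM) in PBS pH 7.4, 0.01% Tween-20, then compound added for 30 min. AlphaScreen streptavidin donor/nickel chelate acceptor beads (10 ug/mL final), 30 min dark, luminescence read.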
# L3MBTL1 inh: L3MBTL1 (human) inhibition; Potency, µM (series often up to 57.1 µM), inactives show top-dose activity, negative = inhibition, most hits filed as inhibitors; actives 0.66% (n = 230,000); AID 485360; AlphaScreen L3MBTL1–H3K9me1 peptide binding; Q9Y468; note: % is set by controls: 0 for no effect and ±100 for the full control effect; nearly all actives have a fitted effect of over 60% in size
#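 Read-out is AlphaScreen signal from streptavidin donor and nickel chelate acceptor beads (10 ug/mL final each) bridging L3MBTL1 (50 nM) and biotinylated K9-monomethylated H3(1-15) peptide (75 nM), after 30 min compound exposure at room temperature.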
# BAZ2B inh: inhibitors of human BAZ2B bromodomain | Potency, µM (top dose mostly 114 µM), inactives show at the highest dose activity change, negative = inhibition, actives largely listed as inhibitors | AlphaScreen BAZ2B-H3K14Ac peptide displacement | actives 4.4% (n = 360,000) | Q9UIF8 | AID 504333; note: % is set by controls: 0 for no effect and ±100 for the full control effect; nearly all actives have a fitted effect of over 60% in size
# Target sequence (Q9UIF8 whole entry, looked up): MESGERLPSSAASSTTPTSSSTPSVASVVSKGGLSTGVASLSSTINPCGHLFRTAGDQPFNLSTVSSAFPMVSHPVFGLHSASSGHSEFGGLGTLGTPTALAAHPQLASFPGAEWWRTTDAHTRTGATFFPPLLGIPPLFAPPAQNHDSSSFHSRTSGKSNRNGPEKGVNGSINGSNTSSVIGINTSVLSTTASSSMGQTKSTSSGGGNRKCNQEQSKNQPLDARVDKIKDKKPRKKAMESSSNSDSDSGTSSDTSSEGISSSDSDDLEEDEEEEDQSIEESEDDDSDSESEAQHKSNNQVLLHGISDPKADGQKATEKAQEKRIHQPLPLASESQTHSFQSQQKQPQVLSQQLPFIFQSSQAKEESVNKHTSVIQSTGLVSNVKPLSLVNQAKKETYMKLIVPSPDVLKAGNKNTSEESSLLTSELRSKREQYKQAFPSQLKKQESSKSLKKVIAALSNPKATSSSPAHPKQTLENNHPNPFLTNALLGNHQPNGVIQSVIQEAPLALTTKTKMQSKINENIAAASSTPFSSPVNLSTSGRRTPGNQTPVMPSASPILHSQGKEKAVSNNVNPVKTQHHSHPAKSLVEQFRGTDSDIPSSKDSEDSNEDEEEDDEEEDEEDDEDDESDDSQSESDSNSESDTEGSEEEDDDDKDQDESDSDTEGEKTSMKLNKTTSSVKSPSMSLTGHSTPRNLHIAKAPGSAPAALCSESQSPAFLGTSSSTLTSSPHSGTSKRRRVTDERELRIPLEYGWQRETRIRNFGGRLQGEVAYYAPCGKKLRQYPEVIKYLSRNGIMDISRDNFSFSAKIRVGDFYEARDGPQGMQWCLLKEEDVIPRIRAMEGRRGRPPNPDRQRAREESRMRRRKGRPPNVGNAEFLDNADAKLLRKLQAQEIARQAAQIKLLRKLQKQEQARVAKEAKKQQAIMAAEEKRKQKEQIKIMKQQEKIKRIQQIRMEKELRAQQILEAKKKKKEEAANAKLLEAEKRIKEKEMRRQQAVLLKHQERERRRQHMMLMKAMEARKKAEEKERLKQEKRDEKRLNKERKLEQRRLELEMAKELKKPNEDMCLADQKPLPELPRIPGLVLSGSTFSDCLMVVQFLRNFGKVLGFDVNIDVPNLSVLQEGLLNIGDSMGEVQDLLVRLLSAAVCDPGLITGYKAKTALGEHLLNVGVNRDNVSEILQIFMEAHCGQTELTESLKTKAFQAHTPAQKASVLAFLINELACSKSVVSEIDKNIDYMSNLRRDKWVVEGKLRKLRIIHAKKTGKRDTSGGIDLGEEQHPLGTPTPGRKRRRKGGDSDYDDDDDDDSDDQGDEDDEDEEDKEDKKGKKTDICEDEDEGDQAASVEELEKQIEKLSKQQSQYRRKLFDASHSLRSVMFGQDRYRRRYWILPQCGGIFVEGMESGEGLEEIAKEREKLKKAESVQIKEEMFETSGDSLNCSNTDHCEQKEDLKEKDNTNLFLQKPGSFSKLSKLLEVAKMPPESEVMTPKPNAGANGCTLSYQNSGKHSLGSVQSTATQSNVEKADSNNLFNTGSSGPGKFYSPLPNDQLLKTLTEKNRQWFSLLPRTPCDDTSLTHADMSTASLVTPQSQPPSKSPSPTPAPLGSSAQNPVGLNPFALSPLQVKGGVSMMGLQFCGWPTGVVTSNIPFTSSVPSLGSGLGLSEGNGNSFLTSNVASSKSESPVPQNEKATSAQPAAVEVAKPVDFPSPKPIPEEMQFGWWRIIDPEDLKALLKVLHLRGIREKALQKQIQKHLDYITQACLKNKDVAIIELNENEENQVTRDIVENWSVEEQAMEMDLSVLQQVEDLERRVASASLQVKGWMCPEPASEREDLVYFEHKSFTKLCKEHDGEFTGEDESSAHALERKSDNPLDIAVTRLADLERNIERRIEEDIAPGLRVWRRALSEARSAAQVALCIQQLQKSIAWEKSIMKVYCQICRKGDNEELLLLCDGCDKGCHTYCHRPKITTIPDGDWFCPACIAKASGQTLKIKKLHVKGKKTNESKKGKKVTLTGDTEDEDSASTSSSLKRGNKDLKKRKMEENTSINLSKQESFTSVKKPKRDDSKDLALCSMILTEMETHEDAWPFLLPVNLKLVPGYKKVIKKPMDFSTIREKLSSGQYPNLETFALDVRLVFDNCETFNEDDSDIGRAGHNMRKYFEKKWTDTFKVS
#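 AlphaScreen displacement of biotin-H3(5-23)K14Ac peptide (50 nM final) from BAZ2B (50 nM final) in PBS pH 7.4, 0.01% Tween-20; complex preformed 30 min RT, then compounds (top 110 uM) 30 min RT, beads 20 min dark.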
# JMJD2A Tudor: inhibitors of human JMJD2A Tudor domain | AlphaScreen JMJD2A-Tudor / H3K4me3 peptide binding | O75164 | Potency, µM (doses to about 114 µM), for inactives: at the highest dose activity change, negative = inhibition, hits mostly inhibitors | actives 4.4% (n = 390,000); note: % is set by controls: 0 for no effect and ±100 for the full control effect; nearly all actives have a fitted effect of over 50% in size
# * marks the source's active call; other numbers are inactive results; ? = inconclusive; nt = no result shown; [ ] = remark or other dose. Calls come from the whole dose curve; as a rule, active = well fitted curve in the direction sought with a large enough effect; inconclusive = small, poorly fitted or top-dose-only effect, or another doubt; inactive = no such curve, though single readings can be large; an effect the other way counts as inactive or inconclusive. Potency is the fitted concentration of half-maximal effect.
SMILES,G9a block,Sfp PPTase inh,HP1b binding inh,L3MBTL1 inh,BAZ2B inh,JMJD2A Tudor
O=C(Cc1ccccc1)n1nc(-c2ccco2)nc1SCc1ccccc1,27%[12.7 µM],13%,20%,nt,-37%,89µM*
Cn1nc(-c2ccc(F)cc2)nc2c(=O)n(C)c(=O)nc1-2,nt,nt,14%[57 µM],nt,nt,-3%[57.1 µM]
CC(C)(C)c1cc(-c2csc(Nc3ccccc3)[n+]2Cc2ccc(C(=O)O)cc2)cc(C(C)(C)C)c1O,40µM*,14%,45µM*,-18%,40µM*,40µM*
COc1ccccc1OCC(=O)NN1Cc2ccccc2C1=N,?,14%,35%,nt,-1%,4%
O=C(Cc1ccccc1[N+](=O)[O-])NCc1ccc(Cl)cc1Cl,?,11%,10%,-7%,10%,-21%
CCN(CCCNC(=O)COc1cc(=O)n(C)c2ccccc12)c1cccc(C)c1,35µM*,8%,-1%,-2%,50µM*,?
CCOC(=O)c1cc(-c2ccccc2)n(CCC(=O)Nc2ccc(Cl)c(C(F)(F)F)c2)c1C,-5%[59 µM],nt,46%,nt,1%,-23%
COc1ccc(C2/C=C\CN(CC(C)C)C(Cc3ccccc3)C(=O)N2Cc2ccc(F)cc2)cc1 (stereo not drawn),nt,4%,49%,nt,nt,-6%
c1ccc2c(NCCCN3CCOCC3)c3ccccc3nc2c1,50µM*,3%,nt,5%,-15%,nt
Cc1ccccc1CNC(=O)Nc1ccc2c(c1)N(C)C(=O)c1ccccc1S2,-49%[59 µM],nt,53%,nt,-5%,-1%
Cc1ccc(NC(=O)C2CC(=O)N(c3ccc(OC(C)C)cc3)C2)cc1 (stereo not drawn),8%[59 µM],nt,37%,nt,-1%,-15%
O=C(CNC(=O)c1ccccc1)OC(CCc1ccccc1)C(=O)Nc1cc(C(F)(F)F)ccc1Cl (stereo not drawn),nt,nt,nt,nt,nt,-18%
CCOc1cc(CNc2ccc3cn[nH]c3c2)ccc1OC,28µM*,-13%,6%,nt,?,?
CCOc1ccc(CCNC(=O)c2c(C)oc3ncn(CC(C)C)c(=O)c23)cc1,-21%[59 µM],nt,40%,nt,8%[57.1 µM],-9%
C[C@@H](O)C#C[Si](C)(C)c1ccccc1,nt,8%,nt,nt,nt,nt
O=C(CN1C(=O)CSc2ccc(S(=O)(=O)N3CCCC3)cc21)NCc1ccc(Cl)cc1,4%[59 µM],nt,13%,nt,-15%,-17%
O=C(NCC(c1cccs1)S(=O)(=O)c1cccs1)c1ccccc1 (stereo not drawn),8%[59 µM],nt,32%,nt,-3%,0%
Cc1cccc(-n2c(=S)[nH]c3c(oc4ccccc43)c2=O)c1,13µM*,-23%,26%,12%,-6%,-1%
Cc1ccc(-c2n[nH]c(=O)c3ccccc23)cc1S(=O)(=O)NCC1CCCO1 (stereo not drawn),13%,12%,15%,nt,-14%,1%
CCOC(=O)c1c(C)[nH]c(C(=O)Cn2c(=O)c3c(ncn3CC)n(Cc3ccccc3)c2=O)c1C,8.9µM*,-9%,5%,-15%,-6%,-22%
O=C(O)CC(NCc1ccco1)C(=O)OCCc1ccccc1 (stereo not drawn),32µM*,-13%,-19%,2%,-5%,6.3µM*
Cc1ccccc1NC(=O)C(=O)NCC(c1ccc2c(c1)OCO2)N1CCN(c2ccccc2)CC1 (stereo not drawn),-5%[59 µM],nt,-10%[57 µM],nt,?,-26%
COc1c(C)cc(S(=O)(=O)Nc2cccc(-c3ccc(N4CCOCC4)nn3)c2)c(C)c1C,9%[59 µM],nt,16%[57 µM],nt,-19%,-22%
CC/C(=N\Nc1nncc2ccccc12)c1ccc(F)cc1,40µM*,2%,12%,nt,-14%,-25%
Cc1ccc(NS(=O)(=O)c2cc3c(cc2C)NC(=O)CO3)cc1C,nt,nt,nt,nt,nt,-15%
SMILES,G9a block,Sfp PPTase inh,HP1b binding inh,L3MBTL1 inh,BAZ2B inh,JMJD2A Tudor
CC(=O)Nc1ccc(/C=N/Nc2nncc3ccccc23)cc1,30%[0.501 µM],89µM*,9%,nt,-17%,-17%
COc1cc(OC)cc(C(=O)NCC(=O)N2CCN(c3ccc(O)cc3)CC2)c1,22µM*,56µM*,?,nt,-8%,22µM*
COc1ccc(C2C(C(=O)c3ccccc3)N3c4ccccc4C=CC3C2[N+](=O)[O-])cc1 (stereo not drawn),35µM*,6%,-5%,nt,?,-23%
CC1Nc2nc(N(C)C)[nH]c(=O)c2NC1C (stereo not drawn),3.2µM*,-8%,61%,11%,?,28µM*
Brc1cccc(-c2cnn3c(-c4ccccc4)cc(-c4ccccc4)nc23)c1,12%[59 µM],nt,70%,nt,7%,20%
CCN(CC)CCNC(=O)c1ccc(NC(=O)c2ccc(Cl)c(S(=O)(=O)N3CCCCCC3)c2)cc1,nt,50µM*,-24%,-12%,-17%,?
C[C@@H]1NC(=O)[C@H](CCC(N)=O)NC(=O)c2cc([N+](=O)[O-])cc(I)c2NCCC[C@@H](C(N)=O)NC1=O,50µM*,-6%,18%,0%,-25%,-15%
Cc1c(C(=O)NCc2ccc(N(C)C)cc2)oc2c1-c1nn(Cc3cccc(Cl)c3)cc1CC2,-26%[59 µM],nt,22%,nt,-18%,-27%
COc1cc2c(cc1OC)CN(c1nc(-c3cccnc3)nc3ccccc13)CC2,50µM*,-13%,-19%,nt,40µM*,?
CSc1ccc(NC(=O)NCCCN2CCC(Cc3ccccc3)CC2)cc1,?,-8%,-10%,nt,40µM*,?
COc1ccc(/C(O)=C/C(=O)C(=O)NNC(=O)C(O)(c2ccccc2)c2ccccc2)cc1,-18%,8%,19%,-5%,-37%,79µM*
